Compounds with a hit are over-represented: about 3.4% of the library has one in this group of screens.
PP5 primary: PP5 (human) phosphatase inhibition | P53041 | purified PP5c, OMFP substrate fluorescence | inhibition, % at 6.7 µM | 0.18% of 320,000 active | AID 1987;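 active = inhibition above the campaign's mean inhibition across all tested compounds plus 3 SD, cut at about 9.5% in these data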;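 also: 0% = DMSO only and 100% = 100 µM cantharidin control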
PP1 counter: blocks human PP1-alpha phosphatase, a PP5 counter-screen | inhibition, % at 6.7 µM | 0.9% of 320,000 active | P62136 | AID 2235 | purified PP1alpha, OMFP fluorescence;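 active = inhibition above the mean inhibition of all tested compounds plus 3 SD, computed separately for each screening campaign, cut at about 15% in these data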
Target sequence (P62136 whole entry, looked up): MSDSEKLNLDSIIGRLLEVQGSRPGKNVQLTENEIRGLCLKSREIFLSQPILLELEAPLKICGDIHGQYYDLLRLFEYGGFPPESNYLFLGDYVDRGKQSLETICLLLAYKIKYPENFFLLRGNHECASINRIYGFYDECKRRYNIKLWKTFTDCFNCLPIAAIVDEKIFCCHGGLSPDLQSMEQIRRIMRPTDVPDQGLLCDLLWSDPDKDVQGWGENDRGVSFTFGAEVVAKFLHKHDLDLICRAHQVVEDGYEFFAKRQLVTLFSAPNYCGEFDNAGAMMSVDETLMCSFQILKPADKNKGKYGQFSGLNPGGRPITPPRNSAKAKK
PAFAH1B2 inh: inhibitors of human PAFAH1B2 | recombinant PAFAH1B2, FP-rhodamine activity probe, fluorescence polarization | inhibition, % at 3.39 µM | 1.2% of 340,000 active;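 active = inhibition above the mean of all tested compounds plus 3 SD, cut at about 24% in these data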;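 also: 0% = enzyme with DMSO and 100% = wells lacking PAFAH1B2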
PAFAH2 inh: inhibitors of human PAFAH2; recombinant PAFAH2, FP-rhodamine activity probe, fluorescence polarization; 0.99% of 340,000 active; inhibition, % at 3.39 µM; Q99487;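 active = inhibition above the mean over all tested compounds plus 3 SD, cut at about 30% in these data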;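 also: inhibitors block probe labeling of enzyme so polarization drops; 0% = enzyme with DMSO and 100% = wells lacking PAFAH2 protein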
PAFAH1B3 FP inh: inhibitors of human PAFAH1B3; recombinant PAFAH1B3, FP-rhodamine probe, fluorescence polarization; AID 492972; 0.28% of 340,000 active; inhibition, % at 3.39 µM; Q15102;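 active = inhibition above the screen-wide average of all tested compounds plus 3 SD, cut at about 25% in these data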;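 also: 0% = enzyme with DMSO only and 100% = wells lacking PAFAH1B3 protein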
pPAFAH inh: pPAFAH (human) enzyme inhibition; Q13093; recombinant pPAFAH, FP-rhodamine probe fluorescence polarization; inhibition, % at 3.39 µM; 1.5% of 330,000 active; AID 463082;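 active = inhibition above the mean inhibition across the screen plus 3 SD, cut at about 25% in these data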;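 also: inhibitors block binding of the rhodamine activity-based probe so polarization drops; 0% = enzyme with DMSO and 100% = wells lacking pPAFAH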
Active calls of the source: *; / = no result shown.

SMILES	PP5 primary	PP1 counter	PAFAH1B2 inh	PAFAH2 inh	PAFAH1B3 FP inh	pPAFAH inh
COc1cc(C2Nc3cccc4cccc(c34)N2)cc(OC)c1OC(C)=O	0.7	6.5	7.2	-8.3	31.8*	10.8
Cc1ccc(O)c(N=Cc2cc(Cc3ccccc3)cc([N+](=O)[O-])c2O)c1	/	/	34.5*	21.8	10.7	/
O=C(COC(=O)CNC(=O)c1ccccc1F)Nc1cccnc1Cl	2.8	-0.8	-2.0	3.9	0.5	2.3
Cc1ccc(/C=C2\SC(=S)N(CCC(=O)NNC(=O)c3ccc(O)cc3)C2=O)cc1	-0.9	3.4	-85.9	-124.3	-147.4	-46.4
Clc1ccccc1Cn1c(/C=C/c2ccco2)nc2ccccc21	1.3	4.5	-5.7	-3.3	5.5	30.7*
O=C(/C=C/c1ccco1)c1ccc(NC(=O)C23CC4CC(CC(C4)C2)C3)cc1	-2.5	-1.3	1.7	-5.0	-10.7	31.9*
COC(=O)c1ccc(NC(=O)CSc2nc(=O)n3cccc(C)c3n2)cc1	-0.8	-5.1	1.5	9.7	2.8	-0.7
COc1cc(NC(=O)CN2C(=O)NC(C)(c3ccc4ccccc4c3)C2=O)c(C)cc1[N+](=O)[O-] (configuration not stated)	7.3	0.4	0.9	-11.2	8.6	5.7
c1ccc(Nc2nc(NCc3ccco3)c3ccccc3n2)cc1	1.2	16.4*	1.0	-0.5	8.6	5.2
CCOC(=O)C1(C)C=C(Nc2ccc(OCC)cc2)C(=O)N1c1ccccc1 (configuration not stated)	4.0	-3.5	5.2	0.2	5.5	2.0
Cc1ccc(S(=O)(=O)Nc2ccc(NC(=O)c3ccc(F)cc3)cc2)cc1	2.4	-2.2	3.8	0.9	5.9	30.2*
CC(C)(C)CC(C)(C)c1ccc(O)c(CN2CCN(CCC#N)CC2)c1	-4.2	6.3	41.5*	-4.3	-1.1	10.9
CC(CCC(=O)O)(c1ccc(O)cc1)c1ccc(O)cc1	-0.8	-5.1	24.8*	1.1	11.5	-2.1
COC(=O)c1ccc(CC(=O)c2c(C)cc(O)cc2O)o1	-2.5	3.1	-7.0	-3.3	7.4	34.1*
Cc1ccc2c(c1)C(=O)C(=O)N2CCOc1ccccc1	-0.7	6.5	0.7	-5.7	5.5	3.5
CCCCCCCCCCCCCC(=O)O	2.8	-2.2	35.1*	12.5	14.4	2.1
C/C(=N/NS(=O)(=O)c1ccc(Cl)cc1)c1cccc(NC(=O)c2ccc(Cl)cc2Cl)c1	5.7	-1.0	-6.4	8.8	12.4	25.4*
CC1CCc2nc(NC(=O)Cc3cccs3)sc2C1 (configuration not stated)	1.3	1.9	4.4	7.4	-1.2	0.2
CC1CC(C)CN(S(=O)(=O)c2ccc3c(c2)CC(=O)N3)C1 (configuration not stated)	0.8	-0.9	27.5*	3.4	1.9	0.3
Cn1c(CNS(=O)(=O)c2ccc(Br)cc2)n[nH]c1=S	-0.1	-1.8	24.4*	4.1	9.8	6.9
Cc1c(C(=O)NCc2nnc(-c3ccccc3)o2)oc2c(F)cccc12	/	/	0.2	-3.3	10.5	/
COc1ccc(NS(=O)(=O)c2cccc(-c3nnc4n3CCCCC4)c2)cc1	1.6	9.2	-0.2	5.0	3.5	28.5*
COc1ccc([C@@H]2CC=C(C(=O)O)[C@H](c3ccc(Cl)cc3)N2S(=O)(=O)c2ccc(C)cc2)cc1OC	1.8	4.1	11.5	3.4	2.9	2.8
O=C(O)C(Cc1c[nH]c2ccccc12)N1C(=O)C2C3c4ccccc4C(c4ccccc43)[C@@H]2C1=O (some centres not stated)	0.8	1.0	3.1	-4.4	3.1	8.4
CCN(C(=O)CCN1C(=O)S/C(=C\c2ccccc2)C1=O)C1CCS(=O)(=O)C1 (configuration not stated)	-1.4	-0.4	-0.7	-7.0	-12.4	2.2
CC/C(=N\OC(=O)c1ccc(OC(C)C)cc1)c1ccc(C)cc1	4.3	2.5	1.3	9.3	0.3	28.9*
O=C(COC(=O)C1CC1)NCCc1ccc(Cl)cc1	/	/	5.6	25.0	-2.1	/
Cc1ccc(OCC(=O)N/N=C2\CC(=O)CC(C)(C)C2)c(Br)c1	/	/	4.3	22.5	-0.1	/

High-throughput results deposited in PubChem BioAssay by The Scripps Research Institute Molecular Screening Center.
